Inconclusive results are not listed. Active and inactive are the calls of the source. Rule for the calls, unless noted: active = hit-call score of the fitted dose curve at least 0.9, where 1 is the maximum; inconclusive = response in the unintended direction; inactive = score below 0.9.

Assay [1] can be described thus: Tanguay_ZF_120hpf_BRAI_legacy: (Legacy) Oregon State University Tanguay Lab 120 Hour Post-fertilization zebrafish Assay for Brain Malformation (AID 2283641). In outline:
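Brain malformation in Tropical 5D zebrafish was recorded as a binary endpoint after static compound exposure from early development to 120 hpf at 28C. Activity was analysed against DMSO as negative control.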

A short description of assay [2]: Tanguay_ZF_120hpf_SOMI_legacy: (Legacy) Oregon State University Tanguay Lab 120 Hour Post-fertilization zebrafish Assay for Somite Malformation (AID 2283647). The method, boiled down:
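5D WT zebrafish; chorion removed 4 hpf; 1 embryo/well from 6 hpf; static exposure to 120 hpf, 28C, 0.64% DMSO final. Endpoint: somite malformation, binary, brightfield. Mortality excluded.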

Assay [3] can be described thus: Tanguay_ZF_120hpf_PFIN_legacy: (Legacy) Oregon State University Tanguay Lab 120 Hour Post-fertilization zebrafish Assay for Pectoral Fin Malformation (AID 2283648).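 Note: each larva judged yes or no for fin defect by brightfield with dead larvae skipped.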 In outline:
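Tropical 5D wild-type embryos, dechorionated with pronase at 4 hpf, were placed singly in wells at 6 hpf and statically exposed until 120 hpf at 28C, sealed and dark, with 0.64% (vol/vol) final DMSO; pectoral fin malformation scored present/absent.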

A short description of assay [4]: Tanguay_ZF_120hpf_CFIN_legacy: (Legacy) Oregon State University Tanguay Lab 120 Hour Post-fertilization zebrafish Assay for Caudal Fin Malformation (AID 2283649). In outline:
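Embryos were collected from Tropical 5D wild-type adults and dechorionated at 4 hpf. At 6 hpf each was exposed, one per well, at 0.64% DMSO and 28C. At 120 hpf fin morphology was scored; dead embryos were excluded.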

Assay [5] is described as follows: Tanguay_ZF_120hpf_PIG_legacy: (Legacy) Oregon State University Tanguay Lab 120 Hour Post-fertilization zebrafish Assay for Pigmentation Malformation (AID 2283650). The method, boiled down:
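Tropical 5D wild-type zebrafish embryos, dechorionated with pronase at 4 hpf, were exposed singly from 6 hpf to 120 hpf statically at 28C in sealed, dark plates with 0.64% DMSO; pigmentation scored present/absent by brightfield microscopy, fitted against DMSO.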

Assay [6] is described as follows: Tanguay_ZF_120hpf_TRUN_legacy: (Legacy) Oregon State University Tanguay Lab 120 Hour Post-fertilization zebrafish Assay for Truncated Body (AID 2283655). The method, boiled down:
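5D wild-type larvae; pronase dechorionation; static exposure 6→120 hpf, 28C; DMSO 0.64% final; 5uM trimethyltin chloride positive control. Readout: presence/absence of truncated body, analyzed relative to DMSO.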

Assay [7] is described as follows: Tanguay_ZF_120hpf_NC_legacy: (Legacy) Oregon State University Tanguay Lab 120 Hour Post-fertilization zebrafish Assay for Notochord and Tail Malformation (AID 2283656). The method, boiled down:
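Dechorionated 5D zebrafish, 1/well from 6 hpf; static exposure to 120 hpf, 28C, sealed, dark; final DMSO 0.64% v/v. NC scored binary (present/absent); dead embryos not scored. Fit vs DMSO baseline, gain direction.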

Assay [8] in a line: Tanguay_ZF_120hpf_TR_legacy: (Legacy) Oregon State University Tanguay Lab 120 Hour Post-fertilization zebrafish Assay for Touch Response (AID 2283667). The method, boiled down: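 Tropical 5D wild-type zebrafish embryos were exposed statically in sealed, foil-covered plates at 28C until 120 hpf, with 0.64% (vol/vol) final DMSO. Touch response was scored as present or absent; embryos that died were not scored.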

The nature of assay [9]: STM_H9_CystineISnorm_perc: Stemina devTOX quickPredict H9 human embryonic stem cell (hESC)-based Assay for Cystine (CYSS) Metabolite Biomarker, Normalized (AID 2283713; active = hit-call score of the fitted dose curve at least 0.9, where 1 is the maximum; inactive = score below 0.9). In outline: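 Secreted cystine was measured by UPLC-HRMS in H9 hESC medium after 72h compound exposure with 24-hourly replenishment. Values are standard-normalized areas relative to 0.1% DMSO.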
Assay [10] is described as follows: STM_H9_OrnCyssISnorm_ratio: Stemina devTOX quickPredict H9 human embryonic stem cell (hESC)-based Assay for Ornithine (ORN):Cystine (CYSS) Ratio (AID 2283714). The method, boiled down: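 Undifferentiated H9 hESCs were exposed to compound for 72h with media and chemical replaced every 24h. Final 24-h conditioned media were deproteinized and analysed by UPLC-HRMS. ORN and CYSS peak areas were normalized to C13 internal standards and the ratio taken versus 0.1% DMSO.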

Assay [11] is described as follows: Tanguay_ZF_120hpf_SWIM_legacy: (Legacy) Oregon State University Tanguay Lab 120 Hour Post-fertilization zebrafish Assay for Swim Bladder Malformation (AID 2283654).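 Note: swim bladder malformation in each larva scored yes or no under brightfield.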 In outline: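 Dechorionated Tropical 5D wild-type embryos, placed singly from 6 hpf, were statically exposed at 28C to 120 hpf with 0.64% DMSO final; swim bladder malformation was scored present/absent by brightfield microscopy, gain of signal relative to DMSO controls.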

Assay [12] has as its system Thyroperoxidase (TPO), gene 54314. The experiment in a line: CCTE_Simmons_AUR_rTPO: CCTE's Amplex UltraRed Assay for Thyroperoxidase (TPO) Inhibition, Simmons Lab (AID 2283662).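 Note: potency for loss of signal meaning inhibition of peroxidase activity.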 The method, boiled down: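 Rat thyroid microsomes (5 ug protein) with 25 uM Amplex UltraRed and 300 uM H2O2 in 200 mM phosphate buffer, 30 min at 37C in dark; fluorescence 544/590 nm. Eight concentrations, 5 nM–87.5 uM final, 0.5% DMSO, triplicate biological replicates.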

The nature of assay [13]: CCTE_Padilla_ZF_144hpf_TERATOSCORE: (Legacy) CCTE's 144 Hour Post-fertilization zebrafish Assay Teratoscore, Padilla Lab (AID 2283679; active = hit-call score of the fitted dose curve at least 0.9, where 1 is the maximum; inactive = score below 0.9;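 for AC50: zebrafish embryos with chorions exposed by immersion from 6-8 hpf to 5 dpf with daily renewal; teratogenicity score from eye scoring of death hatching and malformations at 144 hpf; higher score means more developmental defects relative to DMSO baseline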). The method, boiled down: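 Larvae scored by eye at 144 hpf for death, hatching and malformations after a day in clean Hanks'. Before that, daily-renewed exposure at 80 uM (0.4% DMSO, 26C) from roughly 6-8 hpf through 5 dpf, 4 embryos per chemical.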

Assay [14] in a line: CCTE_Simmons_CellTiterGLO_HEK293T: Viability Assessment in CCTE's Assays for Thyroperoxidase (TPO) Inhibition, Simmons Lab (AID 2283665).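 Note: cells exposed to compound for 24 h before readout; actives reduce ATP signal below DMSO vehicle meaning cytotoxicity.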 The method, boiled down: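 Cytotoxicity counter-screen: human HEK293T cells in low-serum (1% FBS) medium receive test chemical, 5 nM to 87.5 uM final, for 24 h; ATP is quantified by luciferase luminescence.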

Regarding `CCc1ccc(CCOc2ccc(CC3SC(=O)NC3=O)cc2)nc1` (centres undefined), the compound was called inactive in assay [1], in assay [2], in assay [3], in [4], in assay [5] and in assay [6]. Further, the outcome in assay [7] and in [8] was inactive. Further, the AC50 in assay [9] was 88900 nM (active); in assay [10], 84500 nM (active).

For the compound `CC1=C(/C=C/C(C)=C/C=C/C(C)=C/C(=O)O)C(C)(C)CCC1`, the AC50 in assay [1] was 237 nM (active); in [2], 323 nM (active); in assay [3], 248 nM (active); in [4], 186 nM (active); in assay [5], 252 nM (active); in assay [6], 168 nM (active). Moreover, the AC50 was 272 nM (active) in assay [7]; 25000 nM (active) in [12]; 91.4 nM (active) in [8]; 8.1 nM (active) in assay [13]; 8.44 nM (active) in [9]; 5.32 nM (active) in assay [10]. Besides, in [11], the compound was classed as inactive.

Turning to `CCCCOCCO`, the compound was called inactive in assay [1], in [2], in assay [3], in assay [4], in assay [5] and in assay [11]. The result in assay [7] and in assay [13] was inactive.

Regarding `NC(=O)N1C(=O)C(C(=O)c2cc(Cl)cs2)c2cc(F)c(Cl)cc21` (centres undefined), the compound was called inactive in [1], in [3], in [4], in [5], in assay [11] and in assay [6]. Besides, the outcome in [7] and in [8] was inactive. For the same compound, the AC50 in assay [13] is 4570 nM (active).

Consider `OC1CCCCC1`, for which the outcome in assay [1], in [3], in [4], in [5], in [11] and in [6] was inactive. Also, the compound was classed as inactive in assay [7], in [8] and in assay [13].

With `CCCCCCCCC(=O)O`, the compound was classed as inactive in assay [1], in assay [2], in assay [3], in [4], in assay [5] and in assay [11]. Moreover, the compound was classed as inactive in [6], in [7] and in assay [8].

In the case of `CC(C)(C)c1ccc(O)c(C(C)(C)C)c1`, the outcome in assay [1], in [3], in assay [4], in assay [5], in [11] and in [6] was inactive. The compound was classed as inactive in assay [7] and in assay [8]. For the same compound, the figures for the AC50 in [12], in assay [14] and in assay [13] were 13600 nM (active), 6680 nM (active) and 7380 nM (active), respectively.
